Measured values taken from PubChem BioAssay (EPA / NIEHS).
“And” between values parts separate entries of the source, which are not always exact repeats. Identical values can stand only once. Records with an inconclusive call do not appear. More than one record can exist for a structure, and the calls need not agree. The source made the active and inactive calls. The calls were made as follows, unless noted: active = hit-call score of the fitted dose curve at least 0.9, where 1 is the maximum; inactive = score below 0.9.

Experiments:
[1] = ATG_NRF2_ARE_CIS: Attagene CIS-FACTORIAL HepG2 Assay for human Nuclear Factor Erythroid 2 Related Factor 2 (NFR2) response to Antioxidant Response Elements (ARE) (AID 2282992); details: HepG2 Attagene ARE/NRF2 reporter, transcription factor activity; actives raise or lower the signal
Outline: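 Multiplexed reporter mRNA profiling in HepG2 after a 24 h chemical exposure. Curves fitted in both directions relative to DMSO negative control.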

[2] = ATG_Oct_MLP_CIS: Attagene CIS-FACTORIAL HepG2 Assay for human Octamer-Binding Transcription Factor (Oct) (AID 2282993); details: HepG2 Attagene cis-factorial Oct reporter, mRNA; actives raise or lower the signal
Outline: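 HepG2 cells transiently transfected with cis-element-driven reporter transcription units (endogenous TF activity); 24 h compound exposure. Reporter mRNA quantified by RT-PCR, 6-FAM labelling, HpaI digestion and capillary electrophoresis; bidirectional fit versus DMSO baseline.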

[3] = target: Cellular tumor antigen p53 (Homo sapiens) (UniProt P04637); assay: ATG_p53_CIS: Attagene CIS-FACTORIAL HepG2 Assay for human p53 Transcription Factor (AID 2282994); details: HepG2 p53 cis-element reporter, Attagene mRNA; actives raise or lower the signal
Cellular tumor antigen p53 (Homo sapiens), sequence (P04637 whole entry, looked up): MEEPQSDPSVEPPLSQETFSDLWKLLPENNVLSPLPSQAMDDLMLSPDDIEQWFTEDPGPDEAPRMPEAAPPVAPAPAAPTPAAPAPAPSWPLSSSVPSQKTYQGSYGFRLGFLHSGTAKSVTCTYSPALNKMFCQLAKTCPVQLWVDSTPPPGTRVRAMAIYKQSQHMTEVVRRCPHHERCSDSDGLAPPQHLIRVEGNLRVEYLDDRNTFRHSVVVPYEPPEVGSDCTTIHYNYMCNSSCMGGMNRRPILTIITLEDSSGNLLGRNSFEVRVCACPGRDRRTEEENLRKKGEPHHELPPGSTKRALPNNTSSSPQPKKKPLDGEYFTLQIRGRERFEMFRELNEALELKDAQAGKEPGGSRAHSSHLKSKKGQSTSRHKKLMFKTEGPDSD
Outline: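 Multiplexed reporter mRNA assay in human HepG2 liver cells; cis-regulated units report endogenous factor activity. Values come from bidirectional curve fitting against DMSO negative control after 24 h treatment.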

[4] = target: human Peroxisome Proliferator-activated Receptor delta (PPARd), PPARD (gene 5467) (UniProt Q03181); assay: ATG_PPARd_TRANS: Attagene TRANS-FACTORIAL HepG2 Assay for human Peroxisome Proliferator-activated Receptor delta (PPARd) (AID 2283002; active = hit-call score of the fitted dose curve at least 0.9, where 1 is the maximum)
human Peroxisome Proliferator-activated Receptor delta (PPARd), PPARD (gene 5467), sequence (Q03181 whole entry, looked up, the tested form may be a part): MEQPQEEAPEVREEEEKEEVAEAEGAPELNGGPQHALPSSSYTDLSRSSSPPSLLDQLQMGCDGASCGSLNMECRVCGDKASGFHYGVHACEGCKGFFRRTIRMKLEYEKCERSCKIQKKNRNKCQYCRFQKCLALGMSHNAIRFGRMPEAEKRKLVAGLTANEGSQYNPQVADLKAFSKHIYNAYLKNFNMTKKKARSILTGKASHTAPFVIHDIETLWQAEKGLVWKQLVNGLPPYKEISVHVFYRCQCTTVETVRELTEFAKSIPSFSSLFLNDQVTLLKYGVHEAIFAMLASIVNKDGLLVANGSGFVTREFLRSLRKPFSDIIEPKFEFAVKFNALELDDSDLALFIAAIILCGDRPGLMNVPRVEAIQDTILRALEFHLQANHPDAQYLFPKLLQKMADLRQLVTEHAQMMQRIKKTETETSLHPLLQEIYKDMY
Outline: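 Read-out: reporter mRNA induction, quantified by fluorescent RT-PCR products resolved by capillary electrophoresis. Human HepG2 liver cells carried transiently transfected Gal4-UAS reporter constructs with chimeric NR-Gal4 fusions. Cells were dosed for 24 h; DMSO served as baseline.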

[5] = target: human Peroxisome Proliferator-activated Receptor alpha (PPARa), PPARA (gene 5465) (UniProt Q07869); assay: ATG_PPARa_TRANS: Attagene TRANS-FACTORIAL HepG2 Assay for human Peroxisome Proliferator-activated Receptor alpha (PPARa) (AID 2283001; active = hit-call score of the fitted dose curve at least 0.9, where 1 is the maximum;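 as to AC50: potency for gain of reporter signal over DMSO so agonist or activator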)
human Peroxisome Proliferator-activated Receptor alpha (PPARa), PPARA (gene 5465), sequence (Q07869 whole entry, looked up, the tested form may be a part): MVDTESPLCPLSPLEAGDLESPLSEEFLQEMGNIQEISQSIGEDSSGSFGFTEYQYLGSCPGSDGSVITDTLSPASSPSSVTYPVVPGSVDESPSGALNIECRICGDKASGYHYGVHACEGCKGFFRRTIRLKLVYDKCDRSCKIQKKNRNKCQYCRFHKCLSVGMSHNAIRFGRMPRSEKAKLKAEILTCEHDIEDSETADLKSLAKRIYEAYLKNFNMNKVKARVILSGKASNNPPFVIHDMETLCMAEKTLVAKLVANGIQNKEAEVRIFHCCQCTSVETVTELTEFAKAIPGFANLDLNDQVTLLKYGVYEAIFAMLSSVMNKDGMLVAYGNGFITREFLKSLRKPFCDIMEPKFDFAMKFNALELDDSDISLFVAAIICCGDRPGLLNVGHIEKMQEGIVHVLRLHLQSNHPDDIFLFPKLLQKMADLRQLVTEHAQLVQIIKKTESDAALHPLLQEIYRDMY
Outline: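 HepG2 cells transiently transfected with multiplexed GAL4-UAS reporters driven by exogenous chimeric NR-Gal4 proteins; reporter mRNA measured after 24 h dosing. Read-out by RT-PCR, 6-FAM labelling, HpaI digestion and capillary electrophoresis; gain of signal versus DMSO.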

[6] = BSK_3C_TissueFactor: BioMAP Diversity Plus: 3C Assay for Tissue Factor Biomarker Activity (AID 2282997); details: BioMAP 3C HUVEC, tissue factor biomarker readout; actives raise or lower the signal
Outline: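 Dosing of human umbilical vein endothelial cells preceded a 24 h incubation. Tissue Factor was then read by ELISA, with increases and decreases both scored relative to DMSO controls.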

[7] = BSK_3C_VCAM1: BioMAP Diversity Plus: 3C Assay for Vascular cell adhesion molecule 1 (VCAM1) Biomarker Activity (AID 2282999); details: BioMAP 3C HUVEC, VCAM1 ELISA, cytokine-stimulated; actives raise or lower the signal
Outline: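 Human umbilical vein endothelial cells (3C system), biomarker read by ELISA 24 h after dosing; bidirectional fit against DMSO baseline. Cytotoxicity tracked by SRB total-protein staining in parallel cultures at biomarker time.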

[8] = BSK_4H_Eotaxin3: BioMAP Diversity Plus: 4H Assay for Eotaxin 3 Biomarker Activity (AID 2283000); details: primary human endothelial cells (HUVEC); actives raise or lower the signal
Outline: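 Human umbilical vein endothelial cells (BSK_4H system) dosed with test chemical; Eotaxin-3 (CCL26) measured by ELISA 24 h after dosing. Bidirectional curve fitting relative to DMSO negative control as baseline.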

[9] = BSK_3C_uPAR: BioMAP Diversity Plus: 3C Assay for Urokinase-type plasminogen activator receptor (uPAR) Biomarker Activity (AID 2282998); details: BioMAP 3C HUVEC, uPAR biomarker ELISA; actives raise or lower the signal
Outline: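 Primary human umbilical vein endothelial cells, 3C system; surface uPAR measured by ELISA 24 h after dosing. Cytotoxicity via SRB total protein in parallel cultures; bidirectional fit against DMSO.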

[10] = ATG_NF_kB_CIS: Attagene CIS-FACTORIAL HepG2 Assay for human Nuclear Factor Kappa B (NF-kB) (AID 2282991); details: HepG2 Attagene cis-factorial NF-kB reporter mRNA; actives raise or lower the signal
Outline: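 Fluorescence of labelled RT-PCR products separated by capillary electrophoresis gives reporter mRNA levels from transfected HepG2 cells exposed 24 h; values are fitted in both directions relative to DMSO.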

Measured: AC50

NCCN
inactive: [1] | [2] | [3] | [4]

NS(=O)(=O)O
inactive: [1] | [2] | [3] | [5] | [4]

CCCCC(CC)C(=O)O (centres undefined)
not listed: [3] | [9] | [10]
inactive: all other assays above

CC(C)(C)C1CCCCC1O (centres undefined)
inactive: [1] | [2] | [3] | [4]

CS(=O)(=O)c1ccc([C@@H](CC2CCCC2)C(=O)Nc2cnccn2)cc1Cl
active: [2] 122 µM
inactive: [3] | [6] | [7] | [8] | [4]

Cc1ccc(C)c(S(=O)(=O)O)c1
inactive: [1] | [2] | [3] | [5] | [4]

CC(C)c1c(C(=O)Nc2ccccc2)c(-c2ccccc2)c(-c2ccc(F)cc2)n1CC[C@@H](O)C[C@@H](O)CC(=O)O
inactive: [2] | [4]

COCN(COC)c1nc(N(COC)COC)nc(N(COC)COC)n1
not listed: [5] | [9] | [10]
inactive: all other assays above

CN(C)CCOC(c1ccccc1)c1ccccc1
inactive: [2] | [6] | [9] | [7] | [8]

O=C1NS(=O)(=O)c2ccccc21
not listed: [3] | [9] | [10]
inactive: all other assays above

NC(=NCCCCCCN=C(N)/N=C(\N)Nc1ccc(Cl)cc1)/N=C(\N)Nc1ccc(Cl)cc1
active: [1] 2.26 µM | [2] 23.5 µM | [3] 8.29 µM and 8.25 µM | [6] 4.88 µM | [7] 7.92 µM | [8] 5.53 µM | [4] 24.5 µM
inactive: [1] | [2] | [3] | [4]

Oc1c(Cl)ccc(Cl)c1Cl
inactive: [1] | [2] | [3] | [5]

CCCCCCCCCCCCCCCC(=O)OC
inactive: [1] | [2] | [3] | [5] | [4]

CCC(C)c1nccnc1OC (centres undefined)
inactive: [1] | [2] | [3] | [5]

Cc1ccc(S(=O)(=O)O)cc1
inactive: [1] | [2] | [3] | [5]

CNNCc1ccc(C(=O)NC(C)C)cc1
inactive: [1] | [2] | [3] | [4]

Nc1ccn([C@@H]2O[C@H](CO)[C@@H](O)C2O)c(=O)n1 (some centres undefined)
active: [4] 56.6 µM
inactive: [1] | [2] | [5]

O=C(Nc1cccc([N+](=O)[O-])c1)c1cc2ccccc2cc1O
inactive: [2] | [3] | [5] | [4]
active: [1] 1.37 µM

NNC(=O)CCCCC(=O)NN
inactive: [1] | [2] | [4]

Cc1[nH]nc2c1N=C(c1ccccc1Cl)c1cc([N+](=O)[O-])ccc1N2
inactive: [2] | [5] | [4]
active: [1] 19.8 µM | [6] 3.97 µM | [9] 4.73 µM | [7] 3.03 µM | [8] 1.4 µM

CC1CCC(CO)CC1 (centres undefined)
inactive: [1] | [2] | [5] | [4]

CN(Cc1cnc2nc(N)nc(N)c2n1)c1ccc(C(=O)N[C@@H](CCC(=O)O)C(=O)O)cc1
inactive: [1] | [2] | [6] | [9] | [7] | [8]

O=C1OC2(c3ccccc31)c1cc(I)c(O)c(I)c1Oc1c2cc(I)c(O)c1I
active: [6] 12 µM | [9] 5.04 µM | [7] 12 µM | [8] 8.42 µM
not listed: [10]
inactive: all other assays above

CCCCCC(C)OC(=O)COc1ccc(Cl)c2cccnc12 (centres undefined)
active: [1] 42.4 µM
inactive: [2] | [3] | [4]

CCCCCCCCCCCCOS(=O)(=O)O
inactive: [6] | [7] | [8]

O=C(c1ccccc1)c1ccccc1
inactive: [2] | [3] | [6] | [7] | [8] | [5] | [4]
active: [3] 168 µM

Oc1c(Cl)cc(Cl)cc1Sc1cc(Cl)cc(Cl)c1O
active: [1] 3 µM | [2] 3.57 µM | [6] 22.2 µM and 21 µM | [7] 31.3 µM and 28.6 µM | [8] 22.2 µM and 18.5 µM
inactive: [3] | [4]

O=C(Nc1ccc(Cl)c(Cl)c1)c1cc(Cl)cc(Cl)c1O
inactive: [4]
active: [1] 0.522 µM | [2] 1.11 µM | [3] 10.9 µM | [5] 4.32 µM

CC(C)(C)c1ccc(O)c(O)c1
inactive: [10] | [2] | [3] | [4]
active: [6] 3.97 µM | [7] 20 µM | [8] 7.29 µM

CCCCCCCCCCCC(=O)O
active: [1] 100 µM | [2] 90.6 µM
inactive: [1] | [2] | [5] | [4]

CCc1ccccc1O
active: [1] 37.1 µM
inactive: [10] | [2] | [4]

Cn1sccc1=O
active: [1] 161 µM | [2] 171 µM
inactive: [5]

CCCCc1oc2ccccc2c1C(=O)c1cc(I)c(OCCN(CC)CC)c(I)c1
inactive: [3] | [4]
active: [2] 27.3 µM | [6] 10.2 µM | [7] 22.6 µM | [8] 19.6 µM

Cc1ccccc1OCC(=O)O
inactive: [1] | [2] | [4]
